Consider 15 molecules from PubChem BioAssay (NCATS).

Values joined by “and” are separate entries in the source; they are usually repeats but may differ in a detail not shown here. Equal entries are not always repeated. Records with an inconclusive call do not appear. A number with no mark means an inactive call. Active and inactive are the calls of the source. Calls follow the shape of the dose curve; as a rule, active = well fitted curve in the direction sought with a large enough effect; inconclusive = small, poorly fitted or top-dose-only effect, or another doubt; inactive = no such curve, though single readings can be large; an effect the other way counts as inactive or inconclusive.

Test [1] can be described thus: Viability qHTS for spleen associated tyrosine kinase inhibitor (SYKi) naive MV4-11 cells (AID 1963823). Also: nearly all actives have a fitted effect of over 40% in size. Summed up: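 Cells: MV4-11, SYK inhibitor naive, 500 per well. Treatment: library compounds, 72 hr, 37 C, 5% CO2. Read-out: CellTiter-Glo luminescence after 10 min RT.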
On the technique in general: Quantitative high-throughput screening tests each substance at several concentrations.

A short description of test [2]: Viability qHTS for spleen associated tyrosine kinase inhibitor (SYKi) drug resistant MV4-11 cells (AID 1963824). Also: nearly all actives have a fitted effect of over 35% in size. Summed up:
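CellTiter-Glo luminescence, read 10 min after reagent addition, reports viability after a 72 hr compound exposure. Cells are an MV4-11 line made resistant to SYK inhibition, seeded at 500 per well onto compound-containing plates.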

Test [3] is described as follows: Quantitative highthroughput screen to assess conditional lethalithy of NOMO1 cells grown in RPMI1640 with untreated serum (RPMI+s) (AID 1963876). Also: nearly all actives have a fitted effect of over 35% in size.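 As to Viability: 100% = DMSO wells and 0% = empty wells without cells.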 Summed up: (§1)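 Each medium arm—HPLM with 10% dialyzed FBS, or RPMI1640 with 5 mM glucose and 10% untreated or dialyzed FBS—was screened against an 11-point, 3-fold compound titration for 48 h at 37 °C, with CellTiter-Glo luminescence as endpoint.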

Test [4] is described as follows: Quantitative highthroughput screen to assess conditional lethalithy of NOMO1 cells grown in Human Plasma-Like Medium with dialyzed fetal bovine serum (HPLM+ds) (AID 1963878). Also: nearly all actives have a fitted effect of over 35% in size.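 As to Viability: 100% = DMSO wells and 0% = empty wells on each plate.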 Summed up: as §1
A short description of test [5]: Quantitative highthroughput screen to assess conditional lethalithy of SEM cells grown in RPMI1640 with dialyzed fetal bovine serum (RPMI+ds) (AID 1963884). Also: nearly all actives have a fitted effect of over 35% in size.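 As to Viability: series mostly up to about 46 µM; 100% = DMSO control wells and 0% = empty wells without cells.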 Summed up: as §1
Test [6] is described as follows: Cellular viability qHTS for adrenocortical cancer (ACC) cell line SW-13 (AID 1963989). Also: nearly all actives have a fitted effect of over 65% in size.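 As to activity (max response): cells grown in serum-free medium with ITS supplement; % is scaled to controls: 0 for no effect and ±100 for the full control effect.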 The settings on record: SW-13 ACC cells viability, CellTiter-Glo, 48 h; activity (max response): active compounds read low. Put shortly:
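Viability was read as CellTiter-Glo luminescence after 48 h compound treatment (up to 46 uM final) of SW-13 cells grown serum-free; titration curves were fit with a four-parameter logistic model to give IC50 and efficacy.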

The nature of test [7]: Cellular viability qHTS for adrenocortical cancer (ACC) cell line NCI-H295R (AID 1963990). Also: nearly all actives have a fitted effect of over 60% in size. Put shortly:
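CellTiter-Glo ATP luminescence, read 48 h after compound addition, measured viability of NCI-H295R adrenocortical cells grown serum-free with ITS. Final concentrations spanned up to 46 uM. Data normalized to DMSO and doxorubicin, fitted for IC50 and maximal response.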

A short description of test [8]: Quantitative highthroughput screen to assess conditional lethalithy of P12 Ichikawa cells grown in Human Plasma-Like Medium with dialyzed fetal bovine serum (HPLM+ds) (AID 1963879). Also: nearly all actives have a fitted effect of over 35% in size. As to Viability: series mostly up to about 46 µM. Particulars: Potency: viability. Put shortly: as §1
The nature of test [9]: Quantitative highthroughput screen to assess conditional lethalithy of P12 Ichikawa cells grown in RPMI1640 with dialyzed fetal bovine serum (RPMI+ds) (AID 1963880). Also: nearly all actives have a fitted effect of over 35% in size.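 As to Viability: 100% = DMSO wells and 0% = empty wells on each plate.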 Particulars: Potency: P12-Ichikawa viability. Put shortly: as §1
The nature of test [10]: Quantitative highthroughput screen to assess conditional lethalithy of P12 Ichikawa cells grown in RPMI1640 with untreated serum (RPMI+s) (AID 1963881). Also: nearly all actives have a fitted effect of over 35% in size.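 As to Viability: series mostly up to about 46 µM; 100% = DMSO wells and 0% = empty wells without cells.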 The settings on record: Potency: viability. Summed up:
as §1

Test [11] is described as follows: Quantitative highthroughput screen to assess conditional lethalithy of SEM cells grown in RPMI1640 with unreated serum (RPMI+s) (AID 1963883). Also: nearly all actives have a fitted effect of over 35% in size.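 As to Viability: 100% = DMSO wells and 0% = empty wells without cells.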 Summed up:
as §1

A short description of test [12]: Quantitative highthroughput screen to assess conditional lethalithy of SEM cells grown in Human Plasma-Like Medium with dialyzed fetal bovine serum (HPLM+ds) (AID 1963882). Also: nearly all actives have a fitted effect of over 35% in size. As to Viability: series mostly up to about 46 µM. Put shortly: as §1
Potency is read from the fitted curve at half-maximal effect.

Turning to `O=c1c(O)c(-c2ccc(O)c(O)c2)oc2cc(O)ccc12`, the Potency in test [1] is 13.2 µM (active); in test [2], 5.8 µM (active) and 9.34 µM (active); in test [5], 23.5 µM (active). The Potency result in [3], in [4] and in test [7] was “inactive” in each case. Further, in test [6], the activity (max response) is 0.454%.

Take `COc1cc(C(=O)NC2CCN(C)CC2)ccc1Nc1ncc2c(n1)N(C1CCCC1)CCC(=O)N2C(C)C`: the Potency is 5.9 µM (active) in [1]; 4.17 µM (active) in test [2]; 20.9 µM (active) in [3]; 14.8 µM (active) in test [4]; 9.35 µM (active) in test [8]; 16.6 µM (active) in [9]. Moreover, the Potency is 11.8 µM (active) in test [10], 25.1 µM (active) in test [6] and 25.1 µM (active) in [7].

In the case of `O=C(NCCCNc1nc(Nc2cccc(NC(=O)N3CCCC3)c2)ncc1I)c1cccs1`, the Potency in test [1] was 0.0517 µM (active); in [2] it was 164 nM (active) and 263 nM (active). Besides, the Potency result in test [3], in [4], in [8], in test [9], in test [10] and in [7] was “inactive” in each case.

For `CN(C)c1ccc(-c2nc3ncc(Cl)c(N4CCN(CC(=O)Nc5nccs5)CC4)c3[nH]2)cc1`, the Potency was 0.257 µM (active) in test [1], 0.645 µM (active) in test [2] and 18.7 µM (active) in [4]. In addition, the Potency result in test [3], in test [8], in test [9], in test [10] and in test [7] was “inactive” throughout. Also, in [6], the activity (max response) was -12.9%.

Regarding `COc1cc2nccc(Oc3ccc(NC(=O)Nc4cc(C)on4)c(Cl)c3)c2cc1OC`, the Potency is 0.372 µM (active) in test [1]; 0.833 µM (active) in [2]; 3.32 µM (active) in [11]; 4.69 µM (active) in test [5]; 11.2 µM (active) in test [6]; 14.1 µM (active) in [7]. Moreover, the Potency result in [3] and in test [4] was “inactive” throughout.

As to `CNC(=O)c1cc(Oc2ccc(NC(=O)Nc3cc(C(C)(C)C)nn3-c3ccc4ncccc4c3)c(F)c2)ccn1`, the Potency in [1] is 0.0366 µM (active); in test [2], 73.1 nM (active) and 52.5 nM (active); in test [5], 0.469 µM (active); in test [6], 28.2 µM (active); in test [7], 31.6 µM (active). In addition, the Potency entry in test [3], in test [4], in [8], in [9] and in [10] was “inactive” in each case.

With `NS(=O)(=O)c1cc2c(cc1Cl)NC=NS2(=O)=O`, the Potency entry in test [1], in [2], in test [3], in test [4], in [8] and in test [9] was “inactive” each time. Moreover, the Potency result in test [10], in [12], in test [11], in [5] and in test [7] was “inactive” in each case. Besides, in [6], the activity (max response) is 2.09% and 0.632%.

For `COc1ccc2cc(-c3nc(-c4ccc(S(C)=O)cc4)[nH]c3-c3ccncc3)ccc2c1` (centres undefined), the Potency in test [1] is 9.34 µM (active) and 11.6 µM (active); in test [2] it was 9.34 µM (active) and 13 µM (active); in [7] it was 28.2 µM (active). In addition, the Potency entry in [3], in [4], in test [8], in test [12], in test [11] and in test [5] was “inactive” in each case.

For the molecule `NC(CO)(CO)CCc1ccc(Sc2cccc(OCc3ccccc3)c2)cc1Cl`, the Potency in [1] was 7.42 µM (active); in test [2], 3.72 µM (active); in test [3], 13.2 µM (active); in [4], 7.43 µM (active); in [8], 7.43 µM (active); in test [9] it was 14.8 µM (active). Moreover, the results for the Potency in test [10] and in [7] were 10.5 µM (active) and 3.98 µM (active), respectively.

Regarding `Nc1ccn([C@@H]2O[C@H](CO)[C@@H](O)[C@H]2O)c(=O)n1`, the Potency result in [1], in test [2], in test [10], in test [5] and in test [7] was “inactive” in each case. Also, the Potency is 0.0743 µM (active) in [3] and 0.0166 µM (active) in test [4]. Also, the activity (max response) in test [6] is 10.2%.

Consider `O=C(O)c1cc(=O)[nH]c(=O)[nH]1`, for which the Potency result in test [1], in test [2], in [3], in test [4], in [8] and in [10] was “inactive” each time. For the same molecule, the Potency entry in test [12], in [5] and in test [7] was “inactive” throughout. Also, the activity (max response) in [6] was -4.98%.

Turning to `O=c1cc(CN2CCOCC2)occ1OCCCCCSc1ccnc2cc(C(F)(F)F)ccc12`, the Potency in test [1] is 11.8 µM (active); in test [2], 9.34 µM (active); in test [6], 15.8 µM (active). For the same molecule, the Potency result in test [3], in test [4], in test [12], in test [11] and in [5] was “inactive” throughout.

As to `CCN(CC)C(=S)SSC(=S)N(CC)CC`, the Potency was 1.57 µM (active) in test [1]; 1.4 µM (active) and 5.31 µM (active) and 833 nM (active) in [2]; 2.96 µM (active) in test [3]; 3.32 µM (active) in [4]; 2.96 µM (active) in test [8]; 2.96 µM (active) in test [9]. Also, the Potency was 2.96 µM (active) in [10]; 0.833 µM (active) in test [12]; 1.05 µM (active) in test [11]; 0.662 µM (active) in test [5]; 16.4 µM (active) and 25.1 µM (active) in test [6]; 44.7 µM (active) in [7].

Take `Nc1ncnc2c1ncn2[C@@H]1O[C@H](CO)[C@@H](O)[C@@H]1O`: the Potency result in test [1], in test [2], in test [12] and in test [5] was “inactive” in each case. The Potency in test [3] was 9.35 µM (active); in test [4], 5.9 µM (active); in test [8] it was 7.43 µM (active); in test [9] it was 14.8 µM (active); in [10] it was 6.62 µM (active). For the same molecule, the activity (max response) in test [6] is -11.9%.

On to `CC(C)c1ccc2c(c1)c(SC(C)(C)C)c(CC(C)(C)C(=O)O)n2Cc1ccc(Cl)cc1`, for which the Potency in [1] is 16.6 µM (active); in [2], 10.5 µM (active). The Potency result in test [3], in [4], in test [8], in test [9], in [10] and in [12] was “inactive” each time. The Potency result in [11], in test [5] and in [7] was “inactive” throughout.
